About 7,900 targets were measured; listed, in parts, are those with a hit and a random draw of the rest. About 0.6% of all pairs of compound and target were hits. Values without a mark were called inactive.
Legend:
Assay in all cases: log2 fold change, soluble protein after heating vs DMSO (PISA); higher = thermal stabilisation; K562 cells, 10 uM, 30 min; active = over 0.2 and 3.5 SD of the protein, either way, in both replicates (recomputed)
erlotinib = compound: C#Cc1cccc(Nc2ncnc3cc(OCCOC)c(OCCOC)cc23)c1 [erlotinib]
Outline: (§1)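 Soluble protein was quantified by TMTpro 16plex LC-MS/MS after channel sums were equalised. It was obtained as the supernatant after 21,000xg for 90 min from pooled aliquots of K562 cells (2×10^6 cells/mL, 10 μM compound, 30 min) heated for 3 min across 48°C-58°C and extracted in PBS with 0.5% NP-40 at 4°C. Thermal stability values are relative to control samples and come from duplicates. They are given as log2 fold changes.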

[1] = compound: C/C(=N\NC(=O)C1=CC(=CC=C1)S(=O)(=O)N2CCOCC2)/C3=C(C=CC(=C3)Cl)O
Outline: as §1

[2] = compound: C1=CC(=C(C=C1Cl)C2=NC3=NC=CN=C3C(=N2)NC4=CC=NC=C4)F
Outline: as §1

[3] = compound: C1=CC(=CC=C1C2=NC3=C(N2)C=C(C=C3)C(=O)N)OC4=CC=C(C=C4)Cl
Outline: as §1

[4] = compound: C1=CC2=C(C=CC(=C2)/C=C\3/C(=O)NC(=NCC4=CC=CS4)S3)N=C1
Outline: as §1

[5] = compound: C1=CC2=NC=CN=C2C=C1/C=C/3\C(=O)NC(=O)S3
Outline: as §1

[6] = compound: C1=CC=C(C=C1)C2=NC(=C(N2)C3=CC=NC=C3)C4=CC(=C(C=C4)Cl)O
Outline: as §1

[7] = compound: C1=CC=C2C(=C1)C3=NNC4=CC=CC(=C43)C2=O
Outline: as §1

[8] = compound: C1CCN(C1)C(=O)NC2=CC=CC(=C2)NC3=NC=C(C(=N3)NCCC4=CN=CN4)Br
Outline: as §1

[9] = compound: C1CN(CCC1(CC2=CC=C(C=C2)Cl)N)C3=NC=NC4=C3C=CN4
Outline: as §1

Chain of UniProt Q8WUK0 (Q8WUK0 whole entry, looked up): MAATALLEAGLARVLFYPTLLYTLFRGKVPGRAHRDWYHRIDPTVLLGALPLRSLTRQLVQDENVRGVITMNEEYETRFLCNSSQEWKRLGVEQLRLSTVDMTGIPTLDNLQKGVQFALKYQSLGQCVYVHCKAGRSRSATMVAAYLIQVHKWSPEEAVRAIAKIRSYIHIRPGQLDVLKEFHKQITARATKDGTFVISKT
Chain of UniProt Q16513 (Q16513 whole entry, looked up): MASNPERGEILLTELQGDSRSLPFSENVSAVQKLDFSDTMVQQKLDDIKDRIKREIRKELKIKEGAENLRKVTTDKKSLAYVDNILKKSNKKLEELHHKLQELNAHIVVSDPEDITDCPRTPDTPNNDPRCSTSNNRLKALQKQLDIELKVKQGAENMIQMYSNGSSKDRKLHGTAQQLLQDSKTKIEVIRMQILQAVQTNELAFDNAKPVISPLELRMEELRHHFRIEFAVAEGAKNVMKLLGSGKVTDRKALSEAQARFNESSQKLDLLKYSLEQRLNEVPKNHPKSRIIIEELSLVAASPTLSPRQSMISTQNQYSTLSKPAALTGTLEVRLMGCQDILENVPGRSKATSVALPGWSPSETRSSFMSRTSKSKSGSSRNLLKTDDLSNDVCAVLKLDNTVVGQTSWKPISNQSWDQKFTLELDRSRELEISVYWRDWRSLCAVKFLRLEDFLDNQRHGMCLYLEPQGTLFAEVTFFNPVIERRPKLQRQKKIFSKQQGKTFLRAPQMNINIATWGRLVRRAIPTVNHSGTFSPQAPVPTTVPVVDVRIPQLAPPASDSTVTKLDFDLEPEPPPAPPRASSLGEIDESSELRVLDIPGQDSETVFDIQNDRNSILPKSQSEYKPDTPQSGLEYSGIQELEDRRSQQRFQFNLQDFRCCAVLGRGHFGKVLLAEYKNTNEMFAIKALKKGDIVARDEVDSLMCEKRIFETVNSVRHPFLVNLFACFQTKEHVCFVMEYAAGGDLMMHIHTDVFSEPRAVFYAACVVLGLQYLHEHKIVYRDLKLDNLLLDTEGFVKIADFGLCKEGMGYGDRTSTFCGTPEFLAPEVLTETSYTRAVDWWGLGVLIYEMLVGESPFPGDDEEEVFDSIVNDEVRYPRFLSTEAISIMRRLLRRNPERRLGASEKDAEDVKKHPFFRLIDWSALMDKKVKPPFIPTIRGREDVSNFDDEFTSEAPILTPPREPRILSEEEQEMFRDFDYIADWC
Chain of UniProt Q8NBL1 (Q8NBL1 whole entry, looked up): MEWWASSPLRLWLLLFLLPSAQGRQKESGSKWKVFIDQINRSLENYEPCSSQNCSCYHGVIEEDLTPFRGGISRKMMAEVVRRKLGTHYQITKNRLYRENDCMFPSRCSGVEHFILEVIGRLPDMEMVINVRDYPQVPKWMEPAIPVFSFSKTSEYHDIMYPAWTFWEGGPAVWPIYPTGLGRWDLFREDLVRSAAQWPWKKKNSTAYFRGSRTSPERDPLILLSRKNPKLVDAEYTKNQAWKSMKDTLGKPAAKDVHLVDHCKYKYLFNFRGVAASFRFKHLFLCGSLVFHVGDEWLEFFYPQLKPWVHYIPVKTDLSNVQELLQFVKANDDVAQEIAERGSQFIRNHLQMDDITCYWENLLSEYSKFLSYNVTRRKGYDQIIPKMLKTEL
Chain of UniProt Q9NTI5 (Q9NTI5 whole entry, looked up): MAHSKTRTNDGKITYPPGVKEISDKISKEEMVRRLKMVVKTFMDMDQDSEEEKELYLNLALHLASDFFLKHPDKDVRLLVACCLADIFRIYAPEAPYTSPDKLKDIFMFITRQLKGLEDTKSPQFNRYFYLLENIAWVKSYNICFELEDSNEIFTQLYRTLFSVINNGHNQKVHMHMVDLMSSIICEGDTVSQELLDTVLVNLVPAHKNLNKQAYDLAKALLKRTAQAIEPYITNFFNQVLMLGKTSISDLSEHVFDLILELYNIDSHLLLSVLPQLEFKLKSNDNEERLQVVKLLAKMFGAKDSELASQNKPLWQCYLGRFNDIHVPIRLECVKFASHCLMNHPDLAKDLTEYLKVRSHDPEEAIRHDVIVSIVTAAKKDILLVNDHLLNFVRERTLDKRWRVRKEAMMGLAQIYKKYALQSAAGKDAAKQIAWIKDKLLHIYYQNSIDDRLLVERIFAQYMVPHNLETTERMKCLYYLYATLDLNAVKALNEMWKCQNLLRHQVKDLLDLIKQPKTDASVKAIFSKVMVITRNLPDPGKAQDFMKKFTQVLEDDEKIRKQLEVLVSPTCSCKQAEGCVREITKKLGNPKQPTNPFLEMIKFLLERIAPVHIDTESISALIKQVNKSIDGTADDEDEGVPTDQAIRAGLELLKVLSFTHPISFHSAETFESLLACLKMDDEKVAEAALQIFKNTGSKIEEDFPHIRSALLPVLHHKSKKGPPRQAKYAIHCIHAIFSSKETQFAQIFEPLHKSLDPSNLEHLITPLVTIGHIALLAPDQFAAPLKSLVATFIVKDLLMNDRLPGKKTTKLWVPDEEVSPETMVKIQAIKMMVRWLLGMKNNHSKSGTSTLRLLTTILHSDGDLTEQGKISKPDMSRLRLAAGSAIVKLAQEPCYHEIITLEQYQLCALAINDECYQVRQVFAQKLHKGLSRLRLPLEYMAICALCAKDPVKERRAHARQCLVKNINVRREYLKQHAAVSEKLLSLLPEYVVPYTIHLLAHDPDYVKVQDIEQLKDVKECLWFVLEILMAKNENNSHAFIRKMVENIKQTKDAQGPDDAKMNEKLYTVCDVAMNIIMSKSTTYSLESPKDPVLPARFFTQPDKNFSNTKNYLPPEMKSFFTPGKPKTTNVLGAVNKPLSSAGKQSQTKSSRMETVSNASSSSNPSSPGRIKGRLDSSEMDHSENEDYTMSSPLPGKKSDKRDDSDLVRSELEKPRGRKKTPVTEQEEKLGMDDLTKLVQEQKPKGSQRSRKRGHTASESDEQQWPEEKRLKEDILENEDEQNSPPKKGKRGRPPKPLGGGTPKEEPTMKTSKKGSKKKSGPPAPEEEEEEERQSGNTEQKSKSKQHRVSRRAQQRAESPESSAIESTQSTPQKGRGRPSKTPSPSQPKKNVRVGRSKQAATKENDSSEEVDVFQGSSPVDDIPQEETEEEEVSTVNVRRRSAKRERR
Chain of UniProt Q9Y478 (Q9Y478 whole entry, looked up): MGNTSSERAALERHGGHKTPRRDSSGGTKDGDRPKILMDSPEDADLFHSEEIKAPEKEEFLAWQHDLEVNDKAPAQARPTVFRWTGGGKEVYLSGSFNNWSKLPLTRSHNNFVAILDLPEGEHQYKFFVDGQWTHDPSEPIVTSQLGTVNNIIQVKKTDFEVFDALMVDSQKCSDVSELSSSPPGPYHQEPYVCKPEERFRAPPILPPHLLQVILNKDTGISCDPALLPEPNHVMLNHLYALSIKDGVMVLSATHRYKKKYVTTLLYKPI
Chain of UniProt P62136 (P62136 whole entry, looked up): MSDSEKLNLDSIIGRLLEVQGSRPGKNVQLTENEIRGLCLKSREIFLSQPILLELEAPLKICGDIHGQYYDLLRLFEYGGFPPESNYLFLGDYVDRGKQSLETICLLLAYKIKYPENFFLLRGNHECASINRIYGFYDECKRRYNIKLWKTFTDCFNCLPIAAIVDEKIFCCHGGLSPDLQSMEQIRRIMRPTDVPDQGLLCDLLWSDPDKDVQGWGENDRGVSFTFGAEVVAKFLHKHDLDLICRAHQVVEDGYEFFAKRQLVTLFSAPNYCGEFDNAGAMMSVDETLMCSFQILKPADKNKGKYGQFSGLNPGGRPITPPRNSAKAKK
Chain of UniProt Q16401 (Q16401 whole entry, looked up): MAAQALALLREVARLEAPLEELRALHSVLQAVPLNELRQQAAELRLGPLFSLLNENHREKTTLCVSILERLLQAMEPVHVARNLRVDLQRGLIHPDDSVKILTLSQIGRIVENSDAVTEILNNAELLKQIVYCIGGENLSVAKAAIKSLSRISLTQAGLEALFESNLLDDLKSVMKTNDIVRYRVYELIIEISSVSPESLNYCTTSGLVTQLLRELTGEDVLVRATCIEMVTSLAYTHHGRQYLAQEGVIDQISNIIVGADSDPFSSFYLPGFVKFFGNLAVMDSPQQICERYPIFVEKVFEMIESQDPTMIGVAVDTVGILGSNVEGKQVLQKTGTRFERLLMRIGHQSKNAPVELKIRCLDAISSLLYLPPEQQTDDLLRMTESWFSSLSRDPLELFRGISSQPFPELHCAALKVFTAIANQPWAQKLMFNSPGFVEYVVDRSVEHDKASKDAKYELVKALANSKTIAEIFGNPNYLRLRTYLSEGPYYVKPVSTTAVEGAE
Chain of UniProt Q9UMR5 (Q9UMR5 whole entry, looked up): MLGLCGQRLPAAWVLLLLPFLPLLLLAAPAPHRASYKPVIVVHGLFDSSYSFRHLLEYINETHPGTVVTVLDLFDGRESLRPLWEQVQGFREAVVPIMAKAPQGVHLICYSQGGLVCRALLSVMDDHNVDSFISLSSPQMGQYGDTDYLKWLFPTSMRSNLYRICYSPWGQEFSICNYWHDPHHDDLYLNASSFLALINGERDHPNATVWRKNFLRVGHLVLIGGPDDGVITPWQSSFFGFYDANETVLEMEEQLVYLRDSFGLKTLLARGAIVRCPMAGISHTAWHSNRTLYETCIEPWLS
Chain of UniProt Q9Y244 (Q9Y244 whole entry, looked up): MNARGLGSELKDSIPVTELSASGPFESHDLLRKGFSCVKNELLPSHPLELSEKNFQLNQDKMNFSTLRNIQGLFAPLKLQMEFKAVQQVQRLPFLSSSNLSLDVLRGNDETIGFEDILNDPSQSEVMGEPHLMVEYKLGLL
Chain of UniProt Q15008 (Q15008 whole entry, looked up): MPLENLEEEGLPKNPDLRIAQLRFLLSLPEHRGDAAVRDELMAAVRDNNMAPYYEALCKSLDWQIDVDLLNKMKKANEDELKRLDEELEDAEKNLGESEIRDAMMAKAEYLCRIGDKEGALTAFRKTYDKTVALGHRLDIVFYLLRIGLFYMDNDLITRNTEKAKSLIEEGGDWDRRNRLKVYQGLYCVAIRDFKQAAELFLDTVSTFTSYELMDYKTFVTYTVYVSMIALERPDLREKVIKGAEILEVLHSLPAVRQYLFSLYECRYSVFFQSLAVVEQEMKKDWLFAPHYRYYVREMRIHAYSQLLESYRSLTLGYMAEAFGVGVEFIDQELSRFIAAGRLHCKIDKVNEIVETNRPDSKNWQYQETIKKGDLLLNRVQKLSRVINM

| Target | log2 fold change (erlotinib) | log2 fold change [1] | log2 fold change [2] | log2 fold change [3] | log2 fold change [4] | log2 fold change [5] | log2 fold change [6] | log2 fold change [7] | log2 fold change [8] | log2 fold change [9] |
| --- | --- | --- | --- | --- | --- | --- | --- | --- | --- | --- |
| PTPMT1 (UniProt Q8WUK0) | -0.009 | -0.017 | 0.202 | 0.053 | 0.009 | 0.015 | 0.03 | 0.013 | -0.001 | -0.045 |
| PSMD5 (UniProt Q16401) | -0.015 | 0.038 | 0.063 | -0.007 | 0 | 0.027 | -0.001 | -0.012 | 0.014 | -0.004 |
| PPP1CA (UniProt P62136) | 0.026 | -0.002 | -0.015 | -0.006 | 0.036 | -0.005 | 0.001 | -0.03 | -0.004 | 0.009 |
| PSME4 (UniProt Q14997) | -0.011 | 0.017 | -0.028 | 0.065 | 0.055 | 0.022 | -0.007 | 0.027 | 0.008 | 0.014 |
| PKN2 (UniProt Q16513) | 0.067 | 0.073 | -0.019 | -0.075 | 0.076 | -0.075 | 0.07 | -0.031 | -0.033 | -0.209 |
| PRKACB isoform 2 (UniProt P22694) | 0.013 | 0.049 | -0.065 | 0.072 | 0.007 | 0.008 | -0.034 | -0.096 | -0.095 | 0.007 |
| PUM1 isoform 3 (UniProt Q14671) | -0.023 | 0 | 0.04 | 0.034 | 0.047 | 0.003 | -0.013 | 0.003 | -0.057 | 0.028 |
| POGLUT1 (UniProt Q8NBL1) | 0.006 | -0.046 | -0.041 | -0.004 | 0.055 | 0.026 | 0.167 | -0.013 | -0.007 | -0.041 |
| PRKAB1 (UniProt Q9Y478) | 0.043 | 0.15 | 0.052 | -0.011 | -0.06 | 0.024 | 0.019 | 0.026 | -0.076 | 0.068 |
| PCNT (UniProt O95613) | 0.284 | -0.138 | -0.095 | -0.099 | 0.15 | -0.023 | -0.079 | -0.097 | 0.065 | -0.021 |
| PDS5B (UniProt Q9NTI5) | -0.023 | 0.002 | 0.001 | 0.043 | 0.092 | 0.12 | 0.061 | 0.013 | -0.302 | -0.287 |
| POMP (UniProt Q9Y244) | 0.003 | -0.018 | 0.373 (active) | 0.015 | -0.073 | 0.086 | -0.018 | 0.003 | 0.061 | -0.034 |
| PSMD6 (UniProt Q15008) | -0.024 | -0.041 | -0.042 | 0.017 | -0.056 | -0.007 | 0.09 | 0.053 | 0.002 | 0.016 |
| PPT2 isoform 3 (UniProt Q9UMR5) | 0 | 0.056 | 0.033 | -0.001 | -0.026 | -0.02 | 0.038 | 0.039 | -0.012 | 0.031 |
| PIK3R1 (UniProt P27986) | 0.01 | 0.033 | 0.025 | 0.048 | 0.036 | 0.14 | -0.022 | -0.027 | -0.024 | 0.05 |
